# BoNT F protease = inhibitors of Botulinum neurotoxin F light chain protease | Multiplex microsphere protease cleavage assay, flow cytometry | inhibition, % at 10 µM | 0.22% of 360,000 active; in the data active = inhibition above about 35%, passing the limit was not always enough; inconclusive = no clear call, values can overlap the other calls
# MazF activator = MazEF (E. coli) toxin RNase activation. P0AE70. FAM/BHQ RNA-DNA oligo cleavage fluorescence, 5 h. activation, % at 20 µM. 0.32% of 350,000 active. AID 504720; in the data active = activation above about 50%
# PriA SSB inh = blocks PriA binding to SSB C-terminal tail | AlphaScreen SSBct-PriA binding, biotinylated peptide | inhibition, % at 33 µM | 0.6% of 430,000 active; in the data active = inhibition mostly above about 37%, no sharp cut-off; inactive = mostly below about 20%
# Anthrax LF inh2 = inhibitors of Bacillus anthracis lethal factor protease. P15917. multiplex microsphere protease cleavage assay, LF. inhibition, % at 10 µM. 0.12% of 360,000 active. AID 588501
# Target sequence (P15917 whole entry, looked up): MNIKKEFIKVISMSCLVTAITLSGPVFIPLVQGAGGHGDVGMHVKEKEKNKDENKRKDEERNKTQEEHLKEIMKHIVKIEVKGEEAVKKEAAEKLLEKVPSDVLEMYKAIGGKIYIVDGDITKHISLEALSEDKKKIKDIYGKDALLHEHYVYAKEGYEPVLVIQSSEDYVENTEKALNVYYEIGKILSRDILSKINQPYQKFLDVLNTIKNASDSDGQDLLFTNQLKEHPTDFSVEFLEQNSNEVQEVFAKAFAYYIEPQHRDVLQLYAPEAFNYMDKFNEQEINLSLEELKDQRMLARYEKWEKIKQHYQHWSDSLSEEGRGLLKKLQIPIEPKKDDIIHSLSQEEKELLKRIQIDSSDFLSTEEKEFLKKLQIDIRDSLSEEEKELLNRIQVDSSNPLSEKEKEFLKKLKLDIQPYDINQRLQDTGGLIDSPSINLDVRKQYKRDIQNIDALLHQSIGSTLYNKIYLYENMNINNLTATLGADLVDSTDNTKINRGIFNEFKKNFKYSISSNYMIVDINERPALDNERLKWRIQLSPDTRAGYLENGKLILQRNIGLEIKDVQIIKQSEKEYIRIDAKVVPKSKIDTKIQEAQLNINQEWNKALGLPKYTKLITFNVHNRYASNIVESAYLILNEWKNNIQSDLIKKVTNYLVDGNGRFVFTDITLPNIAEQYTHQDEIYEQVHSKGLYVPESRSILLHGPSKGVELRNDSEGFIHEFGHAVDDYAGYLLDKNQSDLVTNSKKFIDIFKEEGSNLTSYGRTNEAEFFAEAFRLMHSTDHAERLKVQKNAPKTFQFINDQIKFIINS
# BoNT-A LC inh2 = inhibitors of Botulinum neurotoxin A light chain protease; multiplex microsphere protease substrate cleavage, flow cytometry; inhibition, % at 10 µM; 0.17% of 360,000 active; AID 588499
# Autofluor counter = flagged as autofluorescent in microsphere protease counterscreen; compound autofluorescence counterscreen, microsphere flow cytometry; active compounds read high; fluorescence intensity (concentration not given with the values); 3.1% of 360,000 active; AID 624483; in the data active = fluorescence intensity above about 16000; inconclusive = no clear call, values can overlap the other calls
# Numbers stand for hits; n = inactive; u = inconclusive; x = no result shown. Shown are actives, neighbours in structure and some others; about 3.3% of the full set was active somewhere. Rule as the data show it, unless noted: active = inhibition above about 30%; inconclusive = no clear call, values can overlap the other calls; inactive = below that.
SMILES,BoNT F protease,MazF activator,PriA SSB inh,Anthrax LF inh2,BoNT-A LC inh2,Autofluor counter
Cc1cccc(C)c1Nc1nnc(SCc2cc([N+](=O)[O-])cc3c2OCOC3)s1,n,n,n,n,n,16667
CN(C)S(=O)(=O)c1cccc(NC(=S)NN=Cc2cc(Br)ccc2O)c1,x,x,47,x,x,x
Cn1cnc(S(=O)(=O)N2CCc3ncncc3C2)c1,x,x,n,x,x,x
CC(C)CCNC(=O)C(c1ccco1)N(Cc1ccccc1)C(=O)c1snc(C(N)=O)c1N (configuration not stated),n,n,n,n,n,22391
CCN1CCCc2cc(CCNC(=O)NC(C)(C)C)ccc21,x,x,44,x,x,x
COc1ccc(SCCC(=O)Nc2ccc(Br)cc2)cc1,x,x,n,x,x,x
CC(C)=C(C#N)c1nc2ccccc2s1,n,n,n,n,n,n
O=C(Cc1ccccc1)Nc1ccc(-c2ccc3nnc(-c4ccccn4)n3n2)cc1,x,x,95,x,x,x
Cc1ccc(C(=O)CSc2nnc(-c3c[nH]c4ccccc34)o2)cc1,n,n,n,n,u,19814
O=C(Cc1ccc(-n2c(=O)c3ccccc3n(Cc3ccccc3)c2=O)cc1)N1CCCCCC1,x,x,n,x,x,x
FC(F)(F)c1cc(-c2ccco2)nc(-n2nc(C(F)(F)F)cc2C2CC2)n1,n,n,n,n,n,20606
Cc1onc(-c2ccccc2Cl)c1C(=O)NCCn1ncc2c(=O)n(Cc3ccccc3F)cnc21,x,x,n,x,x,x
Cc1cccc(-c2nnc(NC(=O)c3ccc4ccccc4c3)s2)c1,x,x,n,x,x,x
Clc1ccc(-c2noc(CN3CCOCC3)n2)cc1,n,n,n,u,n,n
CCC12CC3CC(C1)CC(C(=O)Nc1nn[nH]n1)(C3)C2,n,n,n,n,u,23265
N#Cc1ccc(NC(=O)COC(=O)CCc2nc3ccccc3c(=O)[nH]2)cc1,n,n,n,n,n,26617
O=C(CSC1CCCC1)NCCn1nc(-n2cncn2)ccc1=O,x,x,n,x,x,x
COc1ccccc1C1C(C#N)=C(N)Oc2cc(C)n(CCCn3ccnc3)c(=O)c21 (configuration not stated),n,n,n,n,n,n
CC12CCC(C(=O)O)(c3nc4c(ccc5ncccc54)nc31)C2(C)C (configuration not stated),x,x,n,x,x,x
CCC(C)NC(=O)C1CC(c2ccc(OC)cc2)=NO1 (configuration not stated),n,n,n,n,n,20670
O=C(CCc1ccccc1O)NN=Cc1ccc(Sc2cccc3cccnc23)o1,x,x,93.5,x,x,x
CC(C)(O)C#Cc1ccc(C(=O)NC2CCCCC2)s1,n,n,n,n,n,n
CC(CC(=O)NC(C)(C)C)=NNC(=O)c1ccccc1N,x,x,n,x,x,x
Cn1c(SCC(=O)Nc2nccs2)nnc1-c1ccc(S(=O)(=O)N2CCCC2)cc1,n,n,n,n,n,19176
O=C(CSc1ncnc2nc[nH]c12)c1ccc2ccccc2c1,n,n,n,n,n,n
SMILES,BoNT F protease,MazF activator,PriA SSB inh,Anthrax LF inh2,BoNT-A LC inh2,Autofluor counter
CCOC(=O)c1ccccc1NC(=O)CSc1ccc(-c2ccc(-n3ccnc3)cc2)nn1,x,x,n,x,x,x
CC(C)(C)C1CCC(=NNc2ncc(C(F)(F)F)cc2Cl)CC1 (configuration not stated),n,n,n,n,u,22794
Cn1ccnc1Sc1nc(Nc2cccc(Cl)c2)nc(N2CCOCC2)n1,n,n,n,n,n,22665
CCN(CC)c1ccc(/C=N/N2CCN(Cc3cccc4ccccc34)CC2)c(O)c1,n,n,x,n,n,23476
O=C(/C=C/c1ccc(-c2ccccc2[N+](=O)[O-])o1)c1ccc(Br)cc1,n,n,n,n,u,21485
COc1ccc2ccccc2c1-c1sc(Nc2ccccc2)n[n+]1-c1ccc(F)cc1,n,n,39,n,n,n
Cc1ccc2cc(CN(CC(C)C)C(=O)C3CCCO3)c(=O)[nH]c2c1 (configuration not stated),n,n,n,n,n,n
COc1ccc(C(=O)NC(=S)NNC(=O)c2cnccn2)cc1,n,n,n,n,n,n
CCCc1nnsc1C(=O)N1CCCN(S(=O)(=O)c2cnn(C)c2)CC1,x,x,n,x,x,x
Cn1cnnc1SC1CCCCC1NS(=O)(=O)c1ccc(Cl)cc1 (configuration not stated),n,n,n,n,n,n
Cc1cc(NC(=O)CSc2nnc(-c3cccnc3)n2C)no1,n,n,n,n,u,21792
CCOC(=O)N1CCN(Cc2ccc(O)c3ncccc23)CC1,x,n,88,x,x,x
CCOc1ccccc1NC(=O)CCc1csc(NS(=O)(=O)c2ccc(F)cc2)n1,x,x,n,x,x,x
COc1ccc(N2CC(C)Cn3c2nc2c3c(=O)n(Cc3ccccc3)c(=O)n2C)c(OC)c1 (configuration not stated),n,n,n,n,n,n
CCCCOc1ccc(C(=O)NC)cc1,n,n,n,n,n,n
CC1=C(C)C(=O)N(CCC(=O)O)C1=O,n,n,n,n,n,20985

# High-throughput results: PubChem, several laboratories
